From PubChem BioAssay AID1159580 (chemical genetic matrix, 2015)
The campaign covered roughly 5,500 compounds. About 2,000 (36%) were called active. Not shown: some 18% with an inconclusive outcome. Cut-off read from the data, not from the text of the source: active = normalized growth mostly below about 0.91 (no sharp cut-off); inconclusive = no clear call, values can overlap the other calls; inactive = mostly above about 0.92. The list shows a part of the results.

Assay: chemical genetic growth profiling, strain panel (AID 1159580);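 note: tested at 20 µM; growth read once vehicle control cultures reached saturation at 30 °C; 1 = growth at the plate median or of vehicle wells; lower values mean less growth of the strain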
Conditions: growth OD

Measured: normalized growth

O=C1C=CC(=C(c2ccc(O)cc2)c2ccc(O)cc2)C=C1
inactive: S. cerevisiae deletion strains, locus YJR075W, strain HOC1, hits give low values 1.02 | S. cerevisiae deletion strains, locus YKL009W, strain mrt4, hits give low values 0.995 | S. cerevisiae deletion strains, locus YKL068W, hits give low values 0.997 | S. cerevisiae deletion strains, locus YKL085W, strain MDH1 (second series), hits give low values 0.994 | S. cerevisiae deletion strains, locus YKL085W, strain MDH1, hits give low values 0.994 | S. cerevisiae deletion strains, locus YKL160W, strain elf1, hits give low values 1.01 | S. cerevisiae deletion strains, locus YKL190W, strain CNB1, hits give low values 0.994 | S. cerevisiae deletion strains, locus YKR001C, strain vps1, hits give low values 0.986 | S. cerevisiae deletion strains, locus YKR026C, strain gcn3, hits give low values 0.975 | S. cerevisiae deletion strains, locus YKR091W, strain srl3, hits give low values 0.989 | S. cerevisiae deletion strains, locus YLL001W, strain dnm1, hits give low values 0.976 | S. cerevisiae deletion strains, locus YLL026W, hits give low values 0.996 | S. cerevisiae deletion strains, locus YLL041C, strain sdh2, hits give low values 0.991 | S. cerevisiae deletion strains, locus YLR027C, strain aat2, hits give low values 0.998 | S. cerevisiae deletion strains, locus YLR039C, strain RIC1, hits give low values 1.04 | S. cerevisiae deletion strains, locus YLR058C, strain SHM2, hits give low values 0.991 | S. cerevisiae deletion strains, locus YLR102C, strain apc9, hits give low values 0.994 | S. cerevisiae deletion strains, locus YLR113W, strain HOG1, hits give low values 1.03 | S. cerevisiae deletion strains, locus YLR221C, strain rsa3, hits give low values 0.983 | S. cerevisiae deletion strains, locus YLR258W, strain gsy2, hits give low values 1.01 | S. cerevisiae deletion strains, locus YLR262C, strain YPT6 (second series), hits give low values 0.972 | S. cerevisiae deletion strains, locus YLR262C, strain YPT6, hits give low values 1.02 | S. cerevisiae deletion strains, locus YLR268W, strain sec22, hits give low values 1.02 | S. cerevisiae deletion strains, locus YLR320W, strain mms22, hits give low values 0.972 | S. cerevisiae deletion strains, locus YLR330W, strain CHS5, hits give low values 0.995 | S. cerevisiae deletion strains, locus YLR342W, strain FKS1 (second series), hits give low values 0.972 | S. cerevisiae deletion strains, locus YLR342W, strain FKS1, hits give low values 0.991 | S. cerevisiae deletion strains, locus YLR357W, strain rsc2, hits give low values 0.999 | S. cerevisiae deletion strains, locus YLR370C, strain arc18, hits give low values 0.964 | S. cerevisiae deletion strains, locus YLR371W, strain rom2, hits give low values 0.985 | S. cerevisiae deletion strains, locus YLR384C, strain iki3, hits give low values 0.986 | S. cerevisiae deletion strains, locus YLR418C, strain cdc73, hits give low values 0.999 | S. cerevisiae deletion strains, locus YML016C, strain PPZ1, hits give low values 0.991 | S. cerevisiae deletion strains, locus YML032C, strain rad52, hits give low values 0.98 | S. cerevisiae deletion strains, locus YML120C, strain ndi1, hits give low values 1.01 | S. cerevisiae deletion strains, locus YML124C, strain tub3, hits give low values 0.983 | S. cerevisiae deletion strains, locus YMR058W, strain fet3, hits give low values 0.982 | S. cerevisiae deletion strains, locus YMR078C, strain ctf18, hits give low values 0.98 | S. cerevisiae deletion strains, locus YMR125W, strain sto1, hits give low values 0.974 | S. cerevisiae deletion strains, locus YMR129W, hits give low values 0.987 | S. cerevisiae deletion strains, locus YMR205C, strain PFK2, hits give low values 0.995 | S. cerevisiae deletion strains, locus YMR223W, strain ubp8, hits give low values 0.982 | S. cerevisiae deletion strains, locus YMR231W, strain pep5, hits give low values 0.98 | S. cerevisiae deletion strains, locus YMR263W, strain SAP30, hits give low values 1.02 | S. cerevisiae deletion strains, locus YMR307W, strain GAS1, hits give low values 0.945 | S. cerevisiae deletion strains, locus YNL067W, strain RPL9B, hits give low values 1.03 | S. cerevisiae deletion strains, locus YNL071W, strain lat1, hits give low values 0.971 | S. cerevisiae deletion strains, locus YNL128W, strain TEP1, hits give low values 1.02 | S. cerevisiae deletion strains, locus YNL153C, strain GIM3, hits give low values 1.01 | S. cerevisiae deletion strains, locus YNL183C, strain NPR1, hits give low values 0.986 | S. cerevisiae deletion strains, locus YNL209W, strain ssb2, hits give low values 0.985 | S. cerevisiae deletion strains, locus YNL233W, strain BNI4, hits give low values 0.999 | S. cerevisiae deletion strains, locus YNL248C, strain rpa49, hits give low values 0.966 | S. cerevisiae deletion strains, locus YNL250W, strain rad50, hits give low values 0.984 | S. cerevisiae deletion strains, locus YNL271C, strain bni1, hits give low values 0.992 | S. cerevisiae deletion strains, locus YNL298W, strain CLA4, hits give low values 0.981 | S. cerevisiae deletion strains, locus YNL307C, strain MCK1, hits give low values 0.98 | S. cerevisiae deletion strains, locus YNL322C, strain KRE1 (second series), hits give low values 0.951 | S. cerevisiae deletion strains, locus YNL322C, strain KRE1, hits give low values 1.01 | S. cerevisiae deletion strains, locus YNR049C, strain mso1, hits give low values 0.979 | S. cerevisiae deletion strains, locus YNR052C, strain pop2, hits give low values 0.966 | S. cerevisiae deletion strains, locus YOL006C, strain TOP1, hits give low values 1.02 | S. cerevisiae deletion strains, locus YOL012C, strain htz1 1.83 | S. cerevisiae deletion strains, locus YOL147C, strain pex11, hits give low values 0.985 | S. cerevisiae deletion strains, locus YOR001W, strain rrp6, hits give low values 0.96 | S. cerevisiae deletion strains, locus YOR061W, strain CKA2, hits give low values 1 | S. cerevisiae deletion strains, locus YOR069W, strain VPS5, hits give low values 1.02 | S. cerevisiae deletion strains, locus YOR070C, strain gyp1, hits give low values 1 | S. cerevisiae deletion strains, locus YOR080W, strain dia2, hits give low values 0.986 | S. cerevisiae deletion strains, locus YOR083W, strain WHI5, hits give low values 1.02 | S. cerevisiae deletion strains, locus YOR106W, strain vam3, hits give low values 0.984 | S. cerevisiae deletion strains, locus YOR136W, strain idh2, hits give low values 0.982 | S. cerevisiae deletion strains, locus YOR144C, strain elg1, hits give low values 0.985 | S. cerevisiae deletion strains, locus YOR184W, strain ser1, hits give low values 0.988 | S. cerevisiae deletion strains, locus YOR231W, strain MKK1, hits give low values 1.04 | S. cerevisiae deletion strains, locus YOR265W, strain rbl2, hits give low values 0.978 | S. cerevisiae deletion strains, locus YOR270C, strain vph1, hits give low values 0.926 | S. cerevisiae deletion strains, locus YOR290C, strain snf2, hits give low values 1.01 | S. cerevisiae deletion strains, locus YOR316C, strain cot1, hits give low values 0.984 | S. cerevisiae deletion strains, locus YPL051W, strain arl3, hits give low values 0.987 | S. cerevisiae deletion strains, locus YPL055C, strain LGE1, hits give low values 1.06 | S. cerevisiae deletion strains, locus YPL078C, strain atp4, hits give low values 0.973 | S. cerevisiae deletion strains, locus YPL106C, strain sse1, hits give low values 0.994 | S. cerevisiae deletion strains, locus YPL240C, strain hsp82, hits give low values 0.973 | S. cerevisiae deletion strains, locus YPL241C, strain CIN2, hits give low values 1.02 | S. cerevisiae deletion strains, locus YPL256C, strain CLN2, hits give low values 1.05 | S. cerevisiae deletion strains, locus YPR119W, strain clb2, hits give low values 0.979 | S. cerevisiae deletion strains, locus YPR141C, strain kar3, hits give low values 0.992 | S. cerevisiae deletion strains, locus YPR163C, strain tif3, hits give low values 0.989 | S. cerevisiae deletion strains, locus YPR167C, strain met16, hits give low values 0.991 | S. cerevisiae deletion strains, strain wtn01, hits give low values 0.991 | S. cerevisiae strains, strain wild type, hits give low values 0.994
